The values below come from PubChem BioAssay AID651815 (National Center for Advancing Translational Sciences (NCATS), 2012).

Among all 2,100 compounds or so, about 1,100 (52%) were called active. Another 29% or so got no clear call; they are omitted. So high a share suggests a set chosen from earlier hits. The list shows a part of the results. Values without a mark were called inactive. Calls come from the whole dose curve; as a rule, active = well fitted inhibition curve with a large enough effect; inconclusive = small, poorly fitted or top-dose-only effect; inactive = no such curve, though single readings can be large or run the other way.
% is set by controls: 0 for no effect and ±100 for the full control effect; potency is the fitted concentration of half-maximal effect.

In the test the target is DNA dC->dU-editing enzyme APOBEC-3F (Homo sapiens) (UniProt Q8IUX4). Nature of the test: qHTS for inhibitors of Vif-A3F interactions: Cherry picks counterscreen. Note: nearly all actives have a fitted effect of over 65% in size. The following applies: HeLa A3F-eYFP/Vif cells, eYFP fluorescence, 24 h; series mostly up to 46.1 µM; activity, negative = inhibitor: at the top concentration. From the text: The recent discovery and characterization of host restriction factors, which provide a potent defense to invading retroviruses, has provided new targets for antiviral drug development. APOBEC3G (A3G) and APOBEC3F (A3F) are potent cytidine deaminases that block HIV-1 replication; HIV-1 expresses the Vif protein, which counteracts A3G and A3F by binding to them and inducing their proteasomal degradation. The Vif-A3G and Vif-A3F interactions provide two potential targets for development of small molecules which can interfere with the ability of Vif to degrade A3G or A3F. […] To identify inhibitors that can interfere with Vif mediated degradation of A3G and A3F, we have developed Hela cell lines that stably express A3G or A3F tagged with eYFP at the C-terminal end (A3G-eYFP or A3F-eYFP, respectively) and Vif. In the absence of an inhibitor, Vif induces degradation of A3G-eYFP and A3F-eYFP, and the cells are not fluorescent. In the presence of an inhibitor, it is expected that Vif will be unable to degrade A3G-eYFP and/or A3F-eYFP, resulting in an increase in yellow fluorescence. In this counterscreen assay, Vif A3F was screened against the cherry picks ordered from the MLSMR. NIH Chemical Genomics Center [NCGC] NIH Molecular Libraries Probe Centers Network [MLPCN] MLPCN Grant: MH093245 Assay Submitter (PI): Vinay Pathak, National Cancer Institute
Chain of DNA dC->dU-editing enzyme APOBEC-3F (Homo sapiens) (Q8IUX4 whole entry, looked up): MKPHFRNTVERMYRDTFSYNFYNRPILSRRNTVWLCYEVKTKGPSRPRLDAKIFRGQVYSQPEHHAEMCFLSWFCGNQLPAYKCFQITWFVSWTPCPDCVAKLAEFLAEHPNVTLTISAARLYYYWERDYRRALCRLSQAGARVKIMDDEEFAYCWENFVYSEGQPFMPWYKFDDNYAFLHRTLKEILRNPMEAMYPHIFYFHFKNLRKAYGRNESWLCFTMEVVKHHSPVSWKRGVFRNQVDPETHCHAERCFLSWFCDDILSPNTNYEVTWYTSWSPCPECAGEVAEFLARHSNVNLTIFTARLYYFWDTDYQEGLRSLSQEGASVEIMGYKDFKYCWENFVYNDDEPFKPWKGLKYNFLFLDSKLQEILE
A3F-Vif cells were harvested from T225 flask and resuspended in phenol free OPTI-MEM medium with 5% FBS. Then 5 uL of 140,000 cells/mL resuspended cells was dispensed into each well of low base Aurora COC 1,536-well plates (black walled, clear bottom) using a Multidrop Combi dispenser. After overnight culture at 37 deg C with 5% CO2, a total of 23 nL of compounds at 5 selected concentrations from the NPC or positive control (2 mM stock of MG132) in DMSO was transferred to each well of the assay plate using a pintool (Kalypsys, San Diego, CA), and the plates were further incubated at 37 deg C with 5% CO2 for 24 hours. After that, the plates were measured on Acumen Explorer (TTP Lab Tech). The fluorescence was detected by 488 nm/Ex and […].
As for `CNC(=S)N/N=C(\C)c1ccc(Cl)s1`, the “activity, negative = inhibitor” value was 3.84%.
As to `Cc1ccc(CN(C(=O)c2ccccc2F)c2ccccn2)o1`, the “activity, negative = inhibitor” value is -16.2%.
Take `Cc1c(C(=O)OC2CCCCC2)[nH]c2c1C(=O)CC(c1ccccc1Cl)C2` (centres undefined): the Potency is 2.06 µM (active).
Take `Cc1cc(C)nc(Nc2nc(C(N)Cc3ccccc3)cs2)n1` (centres undefined): the Potency was 14 µM (active).
For the molecule `CCOC(=O)c1c(NC(=O)c2ccc(S(=O)(=O)N3CCC(C)CC3)cc2)sc2c1CCN(C)C2`, the Potency is 18.4 µM (active).
`CCCN1C(=O)C(Cc2nc3ccccc3c(=O)n2CC)c2cc(Br)ccc21` (centres undefined): the “activity, negative = inhibitor” value was 2.23%.
On to `CN(C)c1ccc(/C=C2\SC(N3CCCCC3)=NC2=O)cc1`, for which the Potency was 23.1 µM (active).
On to `Cc1[nH]c2ccccc2c1/C=N/Nc1ccc([N+](=O)[O-])cc1`, for which the Potency is 9.2 µM (active).
Still for that read-out and setting: the result for `COc1cc(/C=C2/SC(=Nc3ccc(O)cc3)NC2=O)ccc1O` reads 13 µM (active); that for `CN(C)c1ccc(/C=N/NC(=O)c2cc(-c3ccc4c(c3)OCO4)n[nH]2)cc1`, 15.8 µM (active).
On the same count and under the same terms, with `CCCN1C(=O)/C(=C/C=C2\N(CC)c3ccccc3C2(C)C)SC1=S` the figure was 4.44 µM (active).
As for `COc1cc(N2CCCC2)c(OC)cc1/C=C1/NC(=S)NC1=O`, the Potency is 1.58 µM (active).
For `COc1ccc(C(=O)C(C)[n+]2ccc(C)c3ccccc32)cc1[N+](=O)[O-]` (centres undefined), the “activity, negative = inhibitor” value is 0.317% [at 36.9 µM].
Turning to `Oc1sc(C=Nc2ccc(F)cc2)c2ccccc12`, the Potency was 20.6 µM (active).
For `CC(C)CCNC(=O)c1ccc2c(c1)NC(=O)C(CS(=O)(=O)Cc1cccc(Br)c1)N2` (centres undefined), the “activity, negative = inhibitor” value is -23.1%.
Regarding `Clc1ccsc1-c1csc(-c2cccnc2)n1`, the Potency was 15.8 µM (active).
For `O=C(N/N=C/c1cccc2ccccc12)c1cc2ccccc2o1`, the Potency was 7.9 µM (active).
With `COc1ccc(NC(=O)/C(C#N)=C\C=C\c2ccco2)cc1`, the Potency was 7.04 µM (active).
For the molecule `Cc1cc2oc3ccc(NCCCn4ccnc4)cc3c(=O)c2cc1C`, the “activity, negative = inhibitor” value was -778% [at 46.1 µM, above what the read-out allows, likely interference].
With `O=C(NNc1ncc(C(F)(F)F)cc1Cl)c1c(Cl)cccc1Cl`, the Potency is 4.44 µM (active).
Regarding `COc1ccc(-c2nnc(SCC(=O)NCc3ccccc3)nc2-c2ccc(OC)c(OC)c2)cc1OC`, the Potency is 5.17 µM (active).
Consider `N#CC1=C(S)N(c2ccc(F)cc2)C2(CCCCC2)NC1=O`, for which the “activity, negative = inhibitor” value is 16.2%.
Regarding `CSCC[C@H](NC(=O)[C@H](Cc1ccccc1)n1c(=O)[nH]c2ccccc2c1=O)C(=O)N1CCC[C@@H]1C(=O)O`, the “activity, negative = inhibitor” value was -11.6% [at 36.9 µM].
On to `COCCNC(=S)N/N=C(\C)c1ccccc1O`, for which the “activity, negative = inhibitor” value is 3.87%.
Regarding `O=C(O)c1cccc(-c2ccc(/C=N/Nc3ccc([N+](=O)[O-])cc3)o2)c1`, the Potency is 18.4 µM (active).
Still for that read-out and setting: with `CCN1/C(=C/C=C2/SC(=Nc3cccc4ncccc34)N(C)C2=O)Sc2ccccc21` the figure was 2.31 µM (active); with `O=[N+]([O-])c1ccc(N/N=C/c2sc(N3CCOCC3)nc2-c2ccccc2)c(S(=O)(=O)Nc2ccccc2Cl)c1`, 5.8 µM (active); with `CC(C)CN(CC(C)C)c1ccc(/C=C/c2ccnc3ccccc23)cc1`, 20.6 µM (active).
Regarding `Cn1cccc1/C=C1\CC(C(C)(C)C)C/C(=C\c2cccn2C)C1=O` (centres undefined), the Potency is 1.3 µM (active).
Same read-out and setting: with `C[n+]1ccc(/C=C/c2c[nH]c3ccc(F)cc23)cc1` the figure was 8.2 µM (active).
In the case of `COc1cc(/C=C(\C#N)c2nc3ccccc3[nH]2)ccc1O`, the “activity, negative = inhibitor” value was 32.8%.
For `Cc1ccc2nc(/C(C#N)=C\c3ccc([N+](=O)[O-])o3)[nH]c2c1`, the Potency is 10.3 µM (active).
As to `CC1=C(C(=O)Nc2cccc(F)c2)C(c2ccsc2)C2=C(CC(C)(C)CC2=O)N1` (centres undefined), the Potency was 2.8 µM (active).
Still for that read-out and setting: with `N#Cc1c(-c2ccccc2F)cc(C2CC2)nc1SCC(=O)c1cccs1` the figure was 14 µM (active); with `O=c1cc(-c2ccccc2)[nH]c2ccccc12`, 2.23 µM (active).
Turning to `CN(NC(=O)c1ccccc1)c1nc2ccccc2nc1C(F)(F)F`, the Potency was 3.96 µM (active).
As to `COc1ccccc1N=C1NC(=O)/C(=C/c2ccc(N(C)C)cc2)S1`, the Potency is 6.51 µM (active).
As to `O=[N+]([O-])c1ccccc1SNc1ccccc1`, the “activity, negative = inhibitor” value is -29% [at 36.9 µM].
In the case of `CC(C)OC(=O)c1c2c(n3ccccc13)C(=O)c1ccccc1C2=O`, the Potency is 8.2 µM (active).
On to `CCN(CC)c1ccc2cc(-c3nnc(-c4ccccc4)o3)c(=O)oc2c1`, for which the Potency is 0.112 µM (active).
Take `Cc1ccc(CNC(=O)C2CC(c3cc(C(F)(F)F)cc(C(F)(F)F)c3)=NO2)o1` (centres undefined): the Potency was 7.04 µM (active).
For `COc1cc(OC)cc(C(=O)N/N=C/c2ccc(OC)c(COc3ccc4ccccc4c3)c2)c1`, the Potency is 12.5 µM (active).
As to `CCn1c(CNC(=O)C23CC4CC(CC(C4)C2)C3)nnc1SCC(=O)Nc1ccc(OC)cc1`, the “activity, negative = inhibitor” value was 0.0525%.
On the same count and under the same terms, the result for `CCS(=O)(=O)C1=NN2C(=N)/C(=C\c3ccc(SCc4ccco4)o3)C(=O)N=C2S1` reads 11.1%.
Take `COc1ccc(NC(=O)c2sc3nc(-c4cccnc4)ccc3c2N)cc1OC`: the Potency is 5.8 µM (active).
On the same count and under the same terms, with `COC(=O)c1cccc(NS(=O)(=O)c2ccc(OC)cc2)c1C` the figure was 3.53 µM (active); with `COc1ccc2nc3sc(C(=O)Nc4cc(Cl)c(OC)cc4OC)cc3cc2c1`, 4.11 µM (active).
On to `CCn1nc(-c2ccccc2)c2nc3ccccc3nc21`, for which the Potency is 20.6 µM (active).
Same read-out and setting: with `O=C(c1[nH]c(C(F)(F)F)nc1-c1ccccc1)N1CCN(c2ccccc2)CC1` the figure was 2.23 µM (active).
